# Source: PubChem BioAssay
# Inconclusive results are not listed. For part of these data: Results with a measured potency or affinity are listed apart. The source made the active and inactive calls. Unless noted, how the calls were made is not given here.
# Tests used:
# [1] = blockers of polyQ-driven CASP3 activation – cell-based (AID 1583); details: polyglutamine-induced caspase-3 activation, cell assay; stronger effect = higher value;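 tested at 10 µM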
# [2] = yeast 75Q aggregation reduction – 75Q-TubU reporter (AID 1593); details: Yeast 75Q polyglutamine aggregation reporter
# [3] = restoration of touch response, mutant HTT neurons – whole organism, C. elegans mechanosensory neurons, N-terminal huntingtin (AID 1599); details: C. elegans polyQ-huntingtin mechanosensory neurons, stronger effect = higher value
# [4] = blockers of cytochrome c efflux from mitochondria – biochemical, purified mitochondria (AID 1603); details: stronger effect = lower value;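 further: mouse liver mitochondria challenged with calcium chloride; signal normalized to the plate average as 100%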
# [5] = polyglutamine aggregate formation blockers (AID 1604); details: polyglutamine-induced protein aggregation inhibition assay; stronger effect = higher value; tested at 2.5 µM
# [6] = glutamate transport activators, MN-1 cells, MN-1 cell line (AID 1612); details: MN-1 motor neuron cells, stronger effect = higher value;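 further: tested at 1 µM final; 0% = mean of DMSO vehicle wells on each plate; positive means more glutamate uptake than control and negative means less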
# [7] = GFP-Q80 aggregate reduction, neuronal-like cells, cell-based, NGF-treated PC12, GFPQ80 (AID 1614); details: PC12 NGF-treated GFP-polyQ80 inclusion reduction;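 further: lower means fewer inclusions and 0 means no inclusions at all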
# [8] = 75Q-TubH aggregate inhibition, S. cerevisiae, yeast (AID 1616); details: S. cerevisiae 75Q-TubH polyglutamine aggregation suppression; stronger effect = higher value
# [9] = glutamate excitotoxicity neuroprotectants – cell-based, TUNEL DNA degradation staining, MNGlu (AID 1594); details: motor neurons, glutamate-induced death, at 1 µM, stronger effect = higher value
# [10] = molecular target: Mitogen-activated protein kinase 7 (Homo sapiens) (UniProt Q13164); test: Gal4-ERK5 driven luciferase induction – cell-based, HTS, primary screen (AID 1508626;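 active means luciferase signal above three times the same-plate solvent-only control wells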;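 further: luciferase driven by Gal4-ERK5 fusion binding five Gal4 sites before minimal TATA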); details: HeLa Gal4-ERK5 transactivation, 18 h, at 5 µM, stronger effect = higher value
# Chain of Mitogen-activated protein kinase 7 (Homo sapiens) (Q13164 whole entry, looked up, the tested form may be a part): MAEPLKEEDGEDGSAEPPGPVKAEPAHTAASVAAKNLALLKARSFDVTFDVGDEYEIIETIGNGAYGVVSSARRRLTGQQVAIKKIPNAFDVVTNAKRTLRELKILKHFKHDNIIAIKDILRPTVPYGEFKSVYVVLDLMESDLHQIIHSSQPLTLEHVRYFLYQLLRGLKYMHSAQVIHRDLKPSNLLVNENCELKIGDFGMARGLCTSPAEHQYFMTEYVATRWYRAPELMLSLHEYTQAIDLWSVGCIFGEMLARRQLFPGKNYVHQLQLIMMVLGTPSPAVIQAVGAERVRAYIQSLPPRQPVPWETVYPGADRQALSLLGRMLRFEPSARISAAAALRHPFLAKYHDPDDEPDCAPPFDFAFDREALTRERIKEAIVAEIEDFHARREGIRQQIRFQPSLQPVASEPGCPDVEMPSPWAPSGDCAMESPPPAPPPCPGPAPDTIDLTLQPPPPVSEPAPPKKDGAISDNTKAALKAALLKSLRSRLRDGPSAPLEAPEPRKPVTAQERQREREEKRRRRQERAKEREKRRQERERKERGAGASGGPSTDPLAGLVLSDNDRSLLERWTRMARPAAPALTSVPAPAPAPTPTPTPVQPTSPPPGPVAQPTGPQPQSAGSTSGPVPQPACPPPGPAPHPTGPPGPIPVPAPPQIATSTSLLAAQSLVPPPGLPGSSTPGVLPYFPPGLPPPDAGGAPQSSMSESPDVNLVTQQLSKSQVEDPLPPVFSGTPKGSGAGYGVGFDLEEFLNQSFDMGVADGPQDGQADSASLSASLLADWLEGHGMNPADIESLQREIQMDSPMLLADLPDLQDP
# [11] = compounds altering viability of human ES cells (AID 493140); details: human embryonic stem cell survival screen; stronger effect = higher value;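 further: cells exposed to compounds for four days before counting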
compound,measurement,setting,value
CNC(C)Cc1ccc2c(c1)OCO2 (stereo not given),inhibition,[1],-3.07%
same,score,[2],0.95
same,rescue above control,[3],-0.64
same,cytochrome c release ratio,[4],0.84
same,inhibition of aggregation,[5],0.68%
same,glutamate uptake change,[6],-3.54%
same,inclusion score,[7],2
same,aggregation suppression score,[8],1.38
O=C1CN=C(c2ccccc2)c2cc(Cl)ccc2N1,inhibition,[1],6.42%
same,score,[2],1.16
same,protection,[9],38% (active)
same,rescue above control,[3],2.8
same,cytochrome c release ratio,[4],0.98
same,inhibition of aggregation,[5],2.04%
same,glutamate uptake change,[6],-20.9%
same,inclusion score,[7],2
same,aggregation suppression score,[8],1.12
CCC(C)C(=O)OC1C[C@@]2(C)[C@H](c3ccoc3)OC(=O)CC23OC2(C)OC34C(OC(=O)C(C)C)[C@@]3(O)[C@@H](OC(=O)C5(C)OC5C)[C@@]5(C)C[C@]3(O)[C@@](C)([C@H]5CC(=O)OC)C14O2 (stereo not given in full),luciferase signal,[10],44 AU (inactive)
O=c1ccc2cc(O[C@@H]3OC(CO)[C@@H](O)[C@@H](O)C3O)c(O)cc2o1 (stereo not given in full),survival,[11],4.42 (inactive)
same,luciferase signal,[10],48 AU (inactive)
CCOC(=O)C1C(OC(=O)c2ccccc2)CC2CCC1N2C (stereo not given),inhibition,[1],4.42%
same,score,[2],1.01
same,rescue above control,[3],-8
same,cytochrome c release ratio,[4],0.89
same,inhibition of aggregation,[5],44.2%
same,glutamate uptake change,[6],-24.3%
same,inclusion score,[7],2
same,aggregation suppression score,[8],1.45
ClC1=C(Cl)C2(Cl)C3C4CC(C5OC45)C3C1(Cl)C2(Cl)Cl (stereo not given),inhibition,[1],8.56%
same,score,[2],0
same,rescue above control,[3],3.84
same,cytochrome c release ratio,[4],1.81
same,inhibition of aggregation,[5],72.4%
same,glutamate uptake change,[6],-23.9%
same,aggregation suppression score,[8],0.719
O=c1ccc2cc(O[C@H]3O[C@H](CO)[C@@H](O)[C@H](O)[C@H]3O)c(O)cc2o1,inhibition,[1],-25.3%
same,score,[2],0.99
same,rescue above control,[3],-9.34
same,cytochrome c release ratio,[4],0.66
same,inhibition of aggregation,[5],56.9%
same,glutamate uptake change,[6],21.7%
same,inclusion score,[7],2
same,aggregation suppression score,[8],0.763
CNC(C)Cc1ccccc1 (stereo not given),inhibition,[1],4.94%
same,score,[2],1.26
same,rescue above control,[3],3.06
same,cytochrome c release ratio,[4],0.97
same,inhibition of aggregation,[5],-0.68%
same,glutamate uptake change,[6],6.37%
same,inclusion score,[7],2
same,aggregation suppression score,[8],1.49
CC(N)Cc1ccccc1 (stereo not given),inhibition,[1],18%
same,score,[2],0.93
same,rescue above control,[3],-1.93
same,cytochrome c release ratio,[4],0.82
same,inhibition of aggregation,[5],10.2%
same,glutamate uptake change,[6],31.4%
same,inclusion score,[7],2
same,aggregation suppression score,[8],0.923
COc1cc(CCN)cc(OC)c1OC,inhibition,[1],8.49%
same,score,[2],1.47
same,rescue above control,[3],-5.41
same,cytochrome c release ratio,[4],0.91
same,inhibition of aggregation,[5],22.4%
same,glutamate uptake change,[6],-3.12%
same,inclusion score,[7],2
same,aggregation suppression score,[8],1.23
NCCC(O)C(=O)N[C@@H]1C[C@H](N)[C@@H](O[C@H]2O[C@H](CN)[C@@H](O)[C@H](O)[C@H]2N)[C@H](OC2O[C@H](CO)[C@H](O)[C@H]2O)[C@H]1O (stereo not given in full),inhibition,[1],5.62%
same,score,[2],1.4
same,rescue above control,[3],9.62
same,cytochrome c release ratio,[4],1.37
same,inhibition of aggregation,[5],83.3%
same,glutamate uptake change,[6],13.4%
same,inclusion score,[7],2
same,aggregation suppression score,[8],1.55
